In publication PMC4336329 (PLoS ONE, 2015):
The campaign covered roughly 310,000 compounds. About 14,000 (4.5%) showed an effect of 50% or more. The effect is printed as a negative number. The list comes from a sample in which strong results are over-represented; it also holds similar structures and randomly drawn compounds.

Target: human ether-à-go-go-related gene (hERG) potassium channel (human, UniProt Q12809)
Assay: primary screen, population patch clamp on CHO cells stably expressing hERG; higher = less effect of the substance
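Further: peak tail current of the secondary pulse compared with the same well before compound.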

human ether-à-go-go-related gene (hERG) potassium channel, sequence (Q12809 whole entry, looked up): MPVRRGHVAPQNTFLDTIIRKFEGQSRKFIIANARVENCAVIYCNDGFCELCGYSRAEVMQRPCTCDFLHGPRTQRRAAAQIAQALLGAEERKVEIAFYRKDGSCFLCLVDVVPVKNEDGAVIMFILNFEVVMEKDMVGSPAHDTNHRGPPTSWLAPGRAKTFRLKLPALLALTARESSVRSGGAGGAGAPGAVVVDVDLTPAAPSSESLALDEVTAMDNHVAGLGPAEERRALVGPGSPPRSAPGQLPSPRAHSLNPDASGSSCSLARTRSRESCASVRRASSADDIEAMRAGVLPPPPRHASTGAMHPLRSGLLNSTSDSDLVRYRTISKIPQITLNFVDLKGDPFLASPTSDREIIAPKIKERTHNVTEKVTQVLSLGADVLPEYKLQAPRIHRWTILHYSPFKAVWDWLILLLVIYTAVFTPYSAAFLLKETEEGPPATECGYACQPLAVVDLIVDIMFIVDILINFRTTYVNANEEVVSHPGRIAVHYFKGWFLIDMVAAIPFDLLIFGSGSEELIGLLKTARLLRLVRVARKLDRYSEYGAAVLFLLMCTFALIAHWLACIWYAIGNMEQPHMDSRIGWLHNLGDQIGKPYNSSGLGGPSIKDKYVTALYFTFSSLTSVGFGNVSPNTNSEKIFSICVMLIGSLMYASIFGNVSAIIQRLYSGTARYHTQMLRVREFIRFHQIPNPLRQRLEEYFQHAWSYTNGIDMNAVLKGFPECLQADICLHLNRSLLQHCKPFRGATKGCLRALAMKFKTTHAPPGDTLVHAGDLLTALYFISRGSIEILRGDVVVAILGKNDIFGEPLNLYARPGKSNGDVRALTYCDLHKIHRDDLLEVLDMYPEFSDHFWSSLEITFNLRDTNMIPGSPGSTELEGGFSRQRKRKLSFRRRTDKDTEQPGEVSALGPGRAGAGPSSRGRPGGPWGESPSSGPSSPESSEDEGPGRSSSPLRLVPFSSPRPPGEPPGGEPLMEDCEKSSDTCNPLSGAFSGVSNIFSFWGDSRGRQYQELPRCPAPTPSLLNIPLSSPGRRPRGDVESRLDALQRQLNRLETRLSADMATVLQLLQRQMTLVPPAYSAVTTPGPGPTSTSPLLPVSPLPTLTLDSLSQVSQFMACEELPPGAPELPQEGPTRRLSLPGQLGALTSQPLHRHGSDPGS

Row | Structure (SMILES) | hERG current change (%, negative = inhibition) at 10uM [%]
1 | CC1CCc2cc(F)ccc2N1C(=O)C1(C)CC1(Cl)Cl (centres unmarked) | 4.51
2 | CCOc1ccccc1CN1CCN(Cc2nc3c(s2)CCCC3)CC1CCO (centres unmarked) | -67.9
3 | NC(=O)C1CCCN(Cc2ccc(Cl)cc2)C1 (centres unmarked) | 0.421
4 | O=C(C1=C[C@@H](C2CCCCC2)C[C@@H](OCCCCO)O1)N1CCN(Cc2ccccc2)CC1 | -50.1
5 | CCOc1ccc(C(=O)N/N=C(\c2ccccc2)c2ccccn2)cc1 | -27
6 | CCNc1nc(NC(C)CC)nc(ON=C(C)C)n1 (centres unmarked) | -2.23
7 | C=CCn1c(SCc2cc(=O)n3ccsc3n2)nc2scc(C3CC3)c2c1=O | -9.75
8 | Cc1ccc2cc(C#N)c(N3CCN(C(=O)c4ccccc4)CC3)nc2c1 | -67.1
9 | O=C(O)C(Cc1c[nH]c2ccccc12)N1CCS(=O)(=O)CC1 (centres unmarked) | 16.3
10 | O=C(NC1CCS(=O)(=O)C1)c1cccc(S(=O)(=O)N2CCCCCC2)c1 (centres unmarked) | 1.79
11 | COc1ccc(/C=C2/CCc3ccccc3C2=O)cc1CN1CCOCC1 | -59.6
12 | COc1cccc(-c2cn(-c3cccc(C(F)(F)F)c3)c(=S)[nH]2)c1 | 20.4
13 | CCN(CC)CCCOc1ccc(Cl)c(Cl)c1 | -60.5
14 | Cc1ccc(OCc2cc(C(=O)N3CCC(C(O)C(C)C)CC3)no2)cc1C (centres unmarked) | -23.1
15 | O=C(CCCCCNC(=O)N1CCn2c1nc1ccccc12)NCc1ccccc1Cl | -16.6
16 | COCc1c(C(=O)NCC2COc3ccccc3O2)oc2ccccc12 (centres unmarked) | -30.1

Row | Structure (SMILES) | hERG current change (%, negative = inhibition) at 10uM [%]
17 | Cc1oc(-c2ccc(Cl)cc2)nc1CN1CCC(C(=O)NCC2CCCO2)CC1 (centres unmarked) | -70.1
18 | CCn1c(=O)c(C(=O)NCCNCCO)c(O)c2ccccc21.Cl | 5.89
19 | O=C(CCc1nc2ccccc2c(=O)[nH]1)NNC(=O)COc1ccc(Br)cc1 | 6.48
20 | CC[N+](CC)(CC(=O)Nc1c(C)cccc1C)Cc1ccccc1.O=C([O-])c1ccccc1 | 14.7
21 | Cc1cnc(C(=O)OCC(=O)N(C)CC(=O)Nc2ccccc2Cl)cn1 | -2.14
22 | CCOc1ccccc1NC(=O)COc1ccc(S(=O)(=O)N2CCCC2)cc1 | -4.32
23 | CCOC(=O)N1CCC(=NNc2ccc(S(=O)(=O)N3CCOCC3)cc2[N+](=O)[O-])CC1 | -61.3
24 | COC(=O)c1cccc(NC(=O)CN2CCN(Cc3ccccc3)CC2)c1 | -16
25 | Cc1ccc(S(=O)(=O)Nc2cc(C(=O)N3CCOCC3)ccc2N2CCCCC2)cc1 | -20.5
26 | Cc1c(CC(=O)N2CCN(C(=O)C3COc4ccccc4O3)CC2)c(=O)oc2cc(O)c(Cl)cc12 (centres unmarked) | -52.4
27 | COc1ccc(CNC(=S)NCc2ccc(F)cc2)cc1 | -23.5
28 | CC(C)n1cnc2c(Nc3ccc(F)c(Cl)c3)nc(NCCO)nc21 | -39
29 | Cc1nc(-n2nnc3cc(C)c(C)cc32)c2c3c(sc2n1)CCCC3 | -1.48
30 | O=C(c1ccccn1)N(Cc1ccco1)C1(C(=O)NC2CCCCC2)CCCCC1 | 10.9
31 | COc1ccc(C(=O)N2CCCCC2)cc1S(=O)(=O)Nc1cccc(C(=O)O)c1 | 6.94
32 | O=C(c1cc(F)ccc1F)C1CCCN(Cc2cc(Cl)ccc2O)C1 (centres unmarked) | 0.916
